# Out of some 2,300 compounds screened, about 1,200 (52%) were called active. Another 34% or so got no clear call; they are omitted. Calls follow the shape of the dose curve; as a rule, active = well fitted inhibition curve with a large enough effect; inconclusive = small, poorly fitted or top-dose-only effect, or effect the other way; inactive = no such curve, though single readings can be large or run the other way. So high a share suggests a set chosen from earlier hits. The list shows a part of the results.
# Experiment: Confirmation screen for delayed death inhibitors of the malarial parasite plastid, 48 hour incubation; also: nearly all actives have a fitted effect of over 65% in size
# Conditions: P. falciparum-infected erythrocytes, luciferase growth; series mostly up to 28.7 µM
# Procedure, shortened: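 Erythrocytes infected with luciferase-expressing P. falciparum (2% hematocrit, 0.1% parasitemia) incubated with compounds 48 hours at 37 C, 5% CO2, in RPMI/Albumax. Growth inhibition scored as reduced luminescence after detection reagent.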
# Potency is read from the fitted curve at half-maximal effect.
row,SMILES,Potency
1,O=C1c2cccc3cc([N+](=O)[O-])cc(c23)C(=O)N1CCN1CCCC1,10 µM (active)
2,COc1ccc(NC(=O)CN(c2ccc(F)cc2)S(=O)(=O)c2ccccc2)c(OC)c1,15.8 µM (active)
3,O=C(Nc1ccc(S(=O)(=O)N2CCOCC2)cc1)c1ccc([N+](=O)[O-])o1,3.16 µM (active)
4,CCC(C)[C@@H](NC(=O)OC(C)(C)C)c1nnc(S(=O)(=O)Cc2cccc(C)c2)o1 (stereo partly specified),14.1 µM (active)
5,CCOc1ccccc1NC(=S)N1CCN(c2cccc(OC)c2)CC1,inactive
6,COc1cccc(/C=C2\SC(=O)N(CCC(=O)NC3CCS(=O)(=O)C3)C2=O)c1 (stereo unspecified),inactive
7,CCC(=O)c1ccc(N2CCN(C(=O)c3cc([N+](=O)[O-])ccc3N3CCN(C)CC3)CC2)c(F)c1,10 µM (active)
8,CNC(=S)N(CCc1c(C)[nH]c2ccc(Cl)cc12)Cc1cccnc1,14.1 µM (active)
9,Cc1ccc(S(=O)(=O)N2CCCCC2C)cc1[N+](=O)[O-] (stereo unspecified),inactive
10,c1ccc2c(c1)Nc1cc3ccccc3cc1S2,5.01 µM (active)
11,CN(CCCN1CCOCC1)C(=O)c1ccc2nc(Cc3cccc(Cl)c3)oc2c1,14.1 µM (active)
12,CCCC(=O)NC(c1ccccc1)c1c(O)ccc2ccccc12 (stereo unspecified),7.08 µM (active)
13,C#CCn1c(S(=O)(=O)Cc2ccc(C)cc2)nc(-c2ccccc2)c1-c1ccccc1,12.6 µM (active)
14,O=C(CCN1C(=O)c2ccccc2C1=O)C1=NN[C@@H]2C(=O)N(c3ccc(F)cc3)C(=O)[C@H]12,inactive
15,Cc1cc(=O)nc2c3ccccc3n(CC(=O)NCCC3=CCCCC3)n12,12.6 µM (active)
16,COCCn1c(=O)[nH]c2cc(C(=O)NCc3ccccc3)ccc2c1=O,inactive
17,COc1cc(/C=C(/C(=O)c2cccs2)c2nc3ccccc3[nH]2)ccc1O,8.91 µM (active)
18,CCOc1cc(/C=C2/C(=O)ON=C2C)ccc1OCc1ccccc1,inactive
19,O=C(Nc1ccc(N2CCN(C(=O)c3cccs3)CC2)cc1)c1ccc([N+](=O)[O-])o1,3.55 µM (active)
20,O=C(c1cccs1)N1CCC(c2nc3c(nnn3Cc3c(Cl)cccc3Cl)c(=O)[nH]2)CC1,7.94 µM (active)
21,Cc1cc(C)n2nc(SCC(=O)N3CCN(c4ccc(F)cc4)CC3)nc2n1,12.6 µM (active)
22,Cc1cc(C)n(CC(O)COc2ccccc2)n1 (stereo unspecified),2 µM (active)
23,O=C(/C=C/c1cccs1)Nc1sc2c(c1C(=O)O)CCCC2,inactive

row,SMILES,Potency
1,C/C(N)=C(/C#N)C(=O)COC(=O)c1cc(C)n(-c2ccc(F)cc2)c1C,10 µM (active)
2,COc1ccc(NC(=O)Cc2ccc(Cl)cc2)cc1S(=O)(=O)N1CCCCC1,12.6 µM (active)
3,Cc1onc(NC(=O)c2ccc([N+](=O)[O-])o2)c1Br,12.6 µM (active)
4,OC(CN1C2=NCCN2c2ccccc21)c1ccc2c(c1)OCO2 (stereo unspecified),5.01 µM (active)
5,COc1cc(C(=O)/C=C/c2cccnc2)ccc1O,12.6 µM (active)
6,CN1CC2=Cc3ccccc3OC23Oc2ccccc2C=C3C1,3.98 µM (active)
7,CCOc1cccc2sc(NC(=O)CCS(=O)(=O)c3ccccc3)nc12,11.2 µM (active)
8,CCCCc1nc2cc(C(=O)N3CCN(c4nc(C)cnc4C)CC3)ccc2o1,12.6 µM (active)
9,COc1cccc(NC(=O)C2CCN(S(=O)(=O)c3ccc4[nH]c(=O)oc4c3)CC2)c1,inactive
10,COc1ccc2[nH]c3c(NCCC4=CCCCC4)ncnc3c2c1,5.62 µM (active)
11,Clc1ccc2nnnc(-c3ccccc3)c2c1,3.98 µM (active)
12,O=C(CCCO)NNc1c2ccccc2nc2ccccc12,11.2 µM (active)
13,COc1ccc(CNS(=O)(=O)c2ccc3c(c2)N(C(C)=O)CC(C)S3)cc1 (stereo unspecified),12.6 µM (active)
14,COc1ccc(/C=C/C(=O)c2ccc(NS(=O)(=O)c3ccc(C)cc3)cc2)cc1O,7.94 µM (active)
15,CC[C@@H](C)C(NC(=O)OC(C)(C)C)c1cn([C@@H](CCCCNC(=O)OC(C)(C)C)C(=O)N2CCN(C(=O)OC(C)(C)C)CC2)nn1 (stereo partly specified),2 µM (active)
16,Cc1ccc[n+](CC(=O)Nc2ccc(C)c(C)c2)c1,14.1 µM (active)
17,O=C(CCl)Nc1cccc(Oc2cnccn2)c1,4.47 µM (active)
18,CCN(CC)c1ccc(/C=C/c2cccc[n+]2C)c(OC)c1,1.12 µM (active)
19,COc1ccc(S(=O)(=O)N2CCCCCC2)cc1C(=O)N(C)CC(=O)Nc1cc(C)ccc1C,7.94 µM (active)
20,S=c1[nH]nc(-c2ccccn2)n1/N=C/c1ccc(-c2ccccc2Br)o1,inactive
21,Cc1cc(Sc2nnc(N)s2)c2ccccc2n1,10 µM (active)
22,Cc1cccc(NC(=O)COC(=O)c2cccc3c2C(=O)c2ccccc2C3=O)c1C,15.8 µM (active)
23,CC1S/C(=N/N=C/c2ccco2)N(Cc2ccccc2)C1=O (stereo unspecified),inactive

row,SMILES,Potency
1,COc1cccc(CN(C)CC2CCCN(CCc3ccc(Cl)cc3)C2)c1OC (stereo unspecified),10 µM (active)
2,COc1ccccc1N1CCN(S(=O)(=O)c2ccc(-n3cnnn3)cc2)CC1,inactive
3,CC(C)(C)C1C/C(=C/c2ccccn2)C(=O)/C(=C/c2ccccn2)C1 (stereo unspecified),0.316 µM (active)
4,COc1cc(Cn2nnc3ccccc32)ccc1O,12.6 µM (active)
5,COc1cccc(NC(C)C(=O)Nc2cc([N+](=O)[O-])ccc2Cl)c1 (stereo unspecified),3.16 µM (active)
6,O=C(O)CCn1c(-c2ccccc2)cc2c1CCCC2=O,inactive
7,O=[N+]([O-])c1ccc(CNC2CCCc3ccccc32)cc1 (stereo unspecified),inactive
8,CCOc1ccc(Cl)cc1C1=CC(=O)C[C@H](c2ccc(OC)cc2)C1,14.1 µM (active)
9,COC(=O)c1c(-c2ccccc2)csc1NC(=O)c1c(-c2ccccc2)noc1C,14.1 µM (active)
10,C[C@@H]1CCC2[C@@H](C)[C@@H](O)O[C@@H]3O[C@@]4(C)CC[C@@H]1[C@@]23OO4 (stereo partly specified),0.0251 µM (active)
11,CCCNC(=O)c1ccc(S(=O)(=O)c2ccc(OC)cc2)c([N+](=O)[O-])c1,7.94 µM (active)
12,CCCN1C2=C(C(=O)CCC2)C(c2ccc(O)c(Br)c2)C2=C1CCCC2=O,12.6 µM (active)
13,COc1ccc(NC(=O)CCCn2cc([N+](=O)[O-])cn2)cc1,inactive
14,CC(=O)Oc1ccc(-c2csc(Nc3cccnc3)n2)cc1,inactive
15,COc1ccccc1CNC(=O)c1ccc(-c2ccccc2Cl)o1,12.6 µM (active)
16,COc1ccc(-c2nc(N3CCN(C)CC3)sc2-c2ccc(OC)cc2)cc1,15.8 µM (active)
17,CCN(CC(=O)Nc1c(F)cccc1F)C(=O)c1ccc(S(=O)(=O)NCc2ccco2)cc1,inactive
18,O=C(O)CCCN1C(=O)/C(=C\C(Cl)=C\c2ccccc2)SC1=S,14.1 µM (active)
19,O=C(COC(=O)c1c2c(nc3ccccc13)CCN(Cc1ccccc1)C2)Nc1c(F)cccc1F,6.31 µM (active)
20,O=C(CCl)NCc1c(Cl)cccc1-n1cccc1,12.6 µM (active)
21,Cn1cc([N+](=O)[O-])c(C(=O)Nc2cnn(Cc3ccc(F)cc3)c2)n1,inactive
22,COc1ccc(C)cc1NC(=O)C(Sc1nnc(Nc2cc(C)ccc2OC)s1)c1ccccc1 (stereo unspecified),14.1 µM (active)
23,CN(C)S(=O)(=O)c1cccc(NC(=O)CSc2cccc3cccnc23)c1,11.2 µM (active)

row,SMILES,Potency
1,N#C/C(=C\c1ccccn1)c1ccccn1,11.2 µM (active)
2,N#CC(C#N)=C1C=CC=CN1/C(=C\c1ccco1)C(=O)c1ccc(Cl)cc1,14.1 µM (active)
3,CCc1nc(SCC(=O)N2c3ccccc3CC2C)c2c(C)c(C)sc2n1 (stereo unspecified),11.2 µM (active)
4,COc1cccc(-c2ccc3ncnc(NCc4cccs4)c3c2)c1,11.2 µM (active)
5,Clc1cccc(OCCCCCN2CCOCC2)c1,inactive
6,Cc1cccc(C(=O)Nc2ccccc2SCC2CSc3nc4ccccc4c(=O)n32)c1 (stereo unspecified),11.2 µM (active)
7,Clc1cccc(Cl)c1C[n+]1ccc2ccccc2c1,2.82 µM (active)
8,CCc1ccc(-c2cn(C3CCCCC3)c(=S)[nH]2)cc1,14.1 µM (active)
9,Cc1ccc(-n2ncc3c(SCc4ccccn4)ncnc32)c(C)c1,12.6 µM (active)
10,CCCc1c(NC(=O)Nc2ccc(F)cc2)cnn1-c1ccccc1,15.8 µM (active)
11,O=S(=O)(NCC(O)c1ccccc1)c1cc(Cl)sc1Cl (stereo unspecified),inactive
12,CCn1c(SCC(=O)Nc2ccc(C)cc2)nc2sc3c(c2c1=O)CCN(C)C3,1.41 µM (active)
13,Cc1ccc(Cl)cc1N1CCN(c2cccc[n+]2C)CC1,3.16 µM (active)
14,O=C(NCCN1CCN(c2ccc([N+](=O)[O-])cc2)CC1)NCc1ccccc1,12.6 µM (active)
15,O=C(CSc1nnc(NC(=O)c2ccccc2[N+](=O)[O-])s1)NCC1CCCO1 (stereo unspecified),inactive
16,CCOc1ccc(-n2c(N)c(-c3nc4ccccc4n3C)c3nc4ccccc4nc32)cc1,3.98 µM (active)
17,CN1c2ccccc2-c2nc3ccccc3n2C1c1cccs1 (stereo unspecified),7.08 µM (active)
18,Cc1c(C(=O)N2CCN(c3ccc([N+](=O)[O-])cc3)CC2)sc2ncn(CC(=O)N3CCOCC3)c(=O)c12,12.6 µM (active)
19,CCN(C(=O)c1cc2c(=O)n3ccccc3nc2n1CCCOC)C1CCCCC1,12.6 µM (active)
20,Cc1c(NC(=O)CSc2nnc3c4ccccc4n(CCc4ccccc4)c3n2)c(=O)n(-c2ccccc2)n1C,11.2 µM (active)
21,CN1CCN(C(=O)CCN2C(=O)/C(=C/c3cccc(Br)c3)SC2=S)CC1,11.2 µM (active)
22,Cc1cc(Br)ccc1NC(=O)CNC(=O)Cn1ncc(Cl)c(Cl)c1=O,12.6 µM (active)
